For 2 sequences, binding signal results are on record in article PMC7862700, “An all-to-all approach to the identification of sequence-specific readers for epigenetic DNA modifications on cytosine”.

Test in all cases: DAPPL (digital affinity profiling via proximity ligation, sequencing); 10 mM Tris-HCl pH 7.5, 50 mM NaCl, 1 mM DTT, 4% glycerol, room temperature, 30 min; GST-TFs on glutathione beads, 16-mer random dsDNA library, 0.1% formaldehyde crosslink after washing; high values mean tight binding
Settings in all cases: protein: recombinant; tags: N-terminal GST; dsDNA, one strand shown

The target in one test is T1, GABPA (Homo sapiens, UniProt Q06546 1-454).
T1 sequence: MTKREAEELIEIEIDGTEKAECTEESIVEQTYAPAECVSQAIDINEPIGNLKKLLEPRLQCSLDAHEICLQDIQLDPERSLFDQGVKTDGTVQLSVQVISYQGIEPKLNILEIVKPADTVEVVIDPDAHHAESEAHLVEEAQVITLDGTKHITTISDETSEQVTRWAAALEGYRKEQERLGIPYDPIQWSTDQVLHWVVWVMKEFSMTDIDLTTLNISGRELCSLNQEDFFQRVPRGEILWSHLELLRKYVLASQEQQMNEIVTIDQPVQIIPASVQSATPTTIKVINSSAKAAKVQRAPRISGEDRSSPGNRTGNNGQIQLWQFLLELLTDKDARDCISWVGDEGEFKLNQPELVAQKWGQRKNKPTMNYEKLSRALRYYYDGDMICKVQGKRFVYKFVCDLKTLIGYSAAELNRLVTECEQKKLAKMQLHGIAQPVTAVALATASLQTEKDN
Put shortly:
(§1)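 A tag-only sample was pooled with DNA-barcoded human transcription factors that had been expressed in yeast as GST fusions and captured on glutathione beads. The pools were incubated for 30 min at room temperature with 200 nmole of a random double-stranded 16-mer DNA library in Tris/NaCl/DTT/glycerol buffer, then washed, crosslinked with 0.1% formaldehyde, proximity-ligated (BsaI/T4 ligase, 1 h, 37 °C), PCR-amplified and sequenced on an Illumina NextSeq500. Binding signal is each hexamer's read frequency for a factor divided by its frequency for the tag-only sample.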

Another test deals with T2, ERG (Homo sapiens, UniProt P11308 1-479).
T2 sequence: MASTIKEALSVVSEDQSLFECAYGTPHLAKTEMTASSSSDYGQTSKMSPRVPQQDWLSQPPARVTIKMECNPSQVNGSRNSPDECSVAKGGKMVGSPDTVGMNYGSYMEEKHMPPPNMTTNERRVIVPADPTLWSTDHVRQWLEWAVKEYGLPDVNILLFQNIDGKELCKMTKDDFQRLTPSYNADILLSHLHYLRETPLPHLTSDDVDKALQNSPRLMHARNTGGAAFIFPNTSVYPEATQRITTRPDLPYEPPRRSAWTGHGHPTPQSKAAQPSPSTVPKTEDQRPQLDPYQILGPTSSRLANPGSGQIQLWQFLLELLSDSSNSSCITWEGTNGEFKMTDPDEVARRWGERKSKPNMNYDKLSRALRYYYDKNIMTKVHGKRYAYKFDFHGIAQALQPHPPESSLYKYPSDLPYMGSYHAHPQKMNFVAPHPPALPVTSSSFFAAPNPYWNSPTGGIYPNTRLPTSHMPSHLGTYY
Put shortly:
as §1

In the next test the target is ETV5 (Homo sapiens, UniProt P41161 1-510). Put shortly: as §1
Sequence of ETV5 (P41161 whole entry): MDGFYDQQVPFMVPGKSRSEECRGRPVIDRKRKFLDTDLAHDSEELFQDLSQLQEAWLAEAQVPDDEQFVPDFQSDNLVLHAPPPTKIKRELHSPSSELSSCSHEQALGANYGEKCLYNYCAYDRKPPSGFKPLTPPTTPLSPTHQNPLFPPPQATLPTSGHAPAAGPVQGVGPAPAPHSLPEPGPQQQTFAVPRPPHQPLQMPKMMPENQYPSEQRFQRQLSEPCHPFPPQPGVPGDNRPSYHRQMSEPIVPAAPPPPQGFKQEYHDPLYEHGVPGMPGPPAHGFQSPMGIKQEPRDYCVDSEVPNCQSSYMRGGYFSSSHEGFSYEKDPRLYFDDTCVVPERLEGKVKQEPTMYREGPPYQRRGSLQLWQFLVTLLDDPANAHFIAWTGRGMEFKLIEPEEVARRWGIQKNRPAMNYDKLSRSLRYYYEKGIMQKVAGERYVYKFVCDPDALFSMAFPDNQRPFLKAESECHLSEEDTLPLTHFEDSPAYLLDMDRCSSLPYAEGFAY
A further test concerns the target ELF4 (Homo sapiens, UniProt Q99607 1-663). Put shortly:
as §1

A further test concerns the target T3, ELK4 (Homo sapiens, UniProt P28324-2 1-405).
T3 sequence: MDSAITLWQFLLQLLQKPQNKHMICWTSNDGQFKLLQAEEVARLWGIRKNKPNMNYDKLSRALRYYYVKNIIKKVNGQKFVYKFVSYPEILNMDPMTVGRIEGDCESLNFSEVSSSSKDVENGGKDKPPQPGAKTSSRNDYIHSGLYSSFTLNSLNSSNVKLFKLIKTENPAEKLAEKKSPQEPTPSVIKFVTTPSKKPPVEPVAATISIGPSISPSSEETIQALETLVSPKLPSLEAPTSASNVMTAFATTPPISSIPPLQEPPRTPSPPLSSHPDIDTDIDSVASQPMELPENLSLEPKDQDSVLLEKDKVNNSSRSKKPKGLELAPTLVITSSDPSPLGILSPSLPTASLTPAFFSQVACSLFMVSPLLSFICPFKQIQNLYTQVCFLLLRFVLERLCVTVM
Put shortly:
as §1

The target in another test is T4, ETV3L (Homo sapiens, UniProt Q6ZN32 1-361).
T4 sequence: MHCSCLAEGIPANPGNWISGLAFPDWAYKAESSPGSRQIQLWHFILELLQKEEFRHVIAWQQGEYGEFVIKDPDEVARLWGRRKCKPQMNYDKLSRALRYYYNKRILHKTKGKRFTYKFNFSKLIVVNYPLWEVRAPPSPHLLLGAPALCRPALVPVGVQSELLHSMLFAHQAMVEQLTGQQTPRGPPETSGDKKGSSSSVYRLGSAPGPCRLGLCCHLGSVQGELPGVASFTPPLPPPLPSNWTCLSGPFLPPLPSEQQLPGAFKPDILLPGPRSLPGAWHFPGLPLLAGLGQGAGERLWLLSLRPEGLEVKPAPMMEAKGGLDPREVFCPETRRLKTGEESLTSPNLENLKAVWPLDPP
Put shortly:
as §1

The next test deals with T5, ETV7 (Homo sapiens, UniProt Q9Y603 1-341).
T5 sequence: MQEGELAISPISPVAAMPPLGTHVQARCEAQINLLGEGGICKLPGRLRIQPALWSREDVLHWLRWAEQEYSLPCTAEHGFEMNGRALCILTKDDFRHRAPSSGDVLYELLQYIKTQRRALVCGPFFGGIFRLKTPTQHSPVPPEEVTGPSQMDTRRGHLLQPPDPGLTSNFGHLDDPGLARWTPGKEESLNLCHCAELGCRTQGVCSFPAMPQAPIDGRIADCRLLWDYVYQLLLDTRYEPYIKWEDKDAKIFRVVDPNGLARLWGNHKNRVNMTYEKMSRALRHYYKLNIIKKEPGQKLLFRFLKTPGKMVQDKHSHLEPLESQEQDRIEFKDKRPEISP
Put shortly: as §1

Another test has as its target ETV6 (Homo sapiens, UniProt P41212 1-452). Put shortly: as §1
Another test has as its target T6, ELK1 (Homo sapiens, UniProt P19419 1-428).
T6 sequence: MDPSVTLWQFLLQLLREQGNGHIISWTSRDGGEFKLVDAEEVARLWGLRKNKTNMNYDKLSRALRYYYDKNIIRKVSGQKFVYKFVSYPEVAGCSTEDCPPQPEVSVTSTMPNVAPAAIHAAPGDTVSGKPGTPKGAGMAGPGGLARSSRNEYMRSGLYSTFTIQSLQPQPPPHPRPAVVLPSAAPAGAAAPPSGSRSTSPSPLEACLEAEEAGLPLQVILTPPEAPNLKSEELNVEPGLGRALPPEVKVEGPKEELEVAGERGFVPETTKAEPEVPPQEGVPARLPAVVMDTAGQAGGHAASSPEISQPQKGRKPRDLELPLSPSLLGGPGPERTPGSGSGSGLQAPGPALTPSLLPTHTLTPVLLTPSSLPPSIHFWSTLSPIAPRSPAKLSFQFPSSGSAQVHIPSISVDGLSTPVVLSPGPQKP
Put shortly: as §1

The next test deals with T7, EHF (Homo sapiens, UniProt Q9NZC4 1-300).
T7 sequence: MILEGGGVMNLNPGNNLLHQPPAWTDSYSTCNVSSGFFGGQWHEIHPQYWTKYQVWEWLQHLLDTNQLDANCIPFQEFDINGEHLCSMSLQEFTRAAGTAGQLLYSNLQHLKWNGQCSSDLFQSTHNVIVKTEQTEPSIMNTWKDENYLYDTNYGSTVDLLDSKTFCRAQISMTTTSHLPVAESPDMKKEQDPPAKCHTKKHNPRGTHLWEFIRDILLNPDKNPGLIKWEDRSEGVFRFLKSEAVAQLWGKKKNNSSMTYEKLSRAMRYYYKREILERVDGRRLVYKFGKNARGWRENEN
Put shortly: as §1

Another test concerns the target SPIB (Homo sapiens, UniProt Q01892 1-262). Put shortly: as §1
For a further test, the target named is T8, ELK3 (Homo sapiens, UniProt P41970 1-407).
T8 sequence: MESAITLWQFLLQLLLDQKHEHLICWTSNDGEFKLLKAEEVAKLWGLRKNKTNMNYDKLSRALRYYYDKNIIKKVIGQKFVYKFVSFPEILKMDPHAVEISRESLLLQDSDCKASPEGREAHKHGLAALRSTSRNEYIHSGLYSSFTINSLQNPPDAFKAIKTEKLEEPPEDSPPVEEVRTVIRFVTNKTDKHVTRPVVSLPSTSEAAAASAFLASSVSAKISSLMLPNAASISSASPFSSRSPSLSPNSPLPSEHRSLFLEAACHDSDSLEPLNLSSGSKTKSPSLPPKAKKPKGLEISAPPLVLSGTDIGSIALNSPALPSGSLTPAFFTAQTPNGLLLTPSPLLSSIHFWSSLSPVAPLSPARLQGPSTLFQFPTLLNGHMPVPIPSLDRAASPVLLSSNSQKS
Put shortly: as §1

For another test, the target named is T9, SPIC (Homo sapiens, UniProt Q8N5J4 1-248).
T9 sequence: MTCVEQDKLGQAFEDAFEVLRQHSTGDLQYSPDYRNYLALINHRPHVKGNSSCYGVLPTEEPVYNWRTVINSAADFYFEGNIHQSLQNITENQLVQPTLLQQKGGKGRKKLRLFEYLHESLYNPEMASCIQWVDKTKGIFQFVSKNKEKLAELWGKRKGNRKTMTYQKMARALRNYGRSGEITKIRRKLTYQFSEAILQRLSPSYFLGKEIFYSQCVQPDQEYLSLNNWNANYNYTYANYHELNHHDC
Put shortly: as §1

The target of another test is T10, ELF3 (Homo sapiens, UniProt P78545 1-371).
T10 sequence: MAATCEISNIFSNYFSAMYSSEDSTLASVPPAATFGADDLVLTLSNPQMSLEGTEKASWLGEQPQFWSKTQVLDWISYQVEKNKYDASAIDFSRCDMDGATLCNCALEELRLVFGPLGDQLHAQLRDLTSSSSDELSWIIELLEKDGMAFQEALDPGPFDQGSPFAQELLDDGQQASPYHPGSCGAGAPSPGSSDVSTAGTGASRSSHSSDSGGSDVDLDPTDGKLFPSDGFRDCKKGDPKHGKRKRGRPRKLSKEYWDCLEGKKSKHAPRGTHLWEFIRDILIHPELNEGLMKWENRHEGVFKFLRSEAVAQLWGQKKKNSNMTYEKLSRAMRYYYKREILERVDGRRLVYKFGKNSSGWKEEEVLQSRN
Put shortly:
as §1

The target of a further test is ETV1 (Homo sapiens, UniProt P50549 1-477). Put shortly: as §1
Sequence of ETV1 (P50549 whole entry): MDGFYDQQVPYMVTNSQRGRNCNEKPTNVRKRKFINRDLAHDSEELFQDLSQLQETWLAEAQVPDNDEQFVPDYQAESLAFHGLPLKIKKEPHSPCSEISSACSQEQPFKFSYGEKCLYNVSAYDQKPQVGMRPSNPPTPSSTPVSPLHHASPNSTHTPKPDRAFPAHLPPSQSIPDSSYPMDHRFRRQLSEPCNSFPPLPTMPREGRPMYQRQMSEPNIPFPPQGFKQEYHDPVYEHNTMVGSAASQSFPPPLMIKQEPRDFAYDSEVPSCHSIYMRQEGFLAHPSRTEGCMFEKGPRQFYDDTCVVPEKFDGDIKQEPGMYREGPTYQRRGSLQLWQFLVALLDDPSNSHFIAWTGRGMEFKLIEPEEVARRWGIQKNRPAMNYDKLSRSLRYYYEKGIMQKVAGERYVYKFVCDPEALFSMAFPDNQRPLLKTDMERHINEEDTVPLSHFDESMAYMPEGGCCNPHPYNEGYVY
The next test has as its target T11, ETS2 (Homo sapiens, UniProt P15036 1-469).
T11 sequence: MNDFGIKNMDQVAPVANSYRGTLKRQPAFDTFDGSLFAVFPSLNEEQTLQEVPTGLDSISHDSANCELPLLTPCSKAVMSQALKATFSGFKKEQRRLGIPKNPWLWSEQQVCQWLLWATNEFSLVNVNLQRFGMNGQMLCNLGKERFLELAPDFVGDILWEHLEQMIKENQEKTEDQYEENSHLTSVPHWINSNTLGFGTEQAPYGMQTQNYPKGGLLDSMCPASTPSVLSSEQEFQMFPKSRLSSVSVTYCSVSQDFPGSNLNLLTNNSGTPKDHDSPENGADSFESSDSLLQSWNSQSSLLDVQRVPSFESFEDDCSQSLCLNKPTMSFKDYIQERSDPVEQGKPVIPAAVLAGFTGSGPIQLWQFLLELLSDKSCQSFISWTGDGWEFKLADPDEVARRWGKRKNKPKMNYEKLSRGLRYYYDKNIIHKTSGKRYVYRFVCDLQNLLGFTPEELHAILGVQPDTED
Put shortly: as §1

The target in another test is T12, SPDEF (Homo sapiens, UniProt O95238 1-335).
T12 sequence: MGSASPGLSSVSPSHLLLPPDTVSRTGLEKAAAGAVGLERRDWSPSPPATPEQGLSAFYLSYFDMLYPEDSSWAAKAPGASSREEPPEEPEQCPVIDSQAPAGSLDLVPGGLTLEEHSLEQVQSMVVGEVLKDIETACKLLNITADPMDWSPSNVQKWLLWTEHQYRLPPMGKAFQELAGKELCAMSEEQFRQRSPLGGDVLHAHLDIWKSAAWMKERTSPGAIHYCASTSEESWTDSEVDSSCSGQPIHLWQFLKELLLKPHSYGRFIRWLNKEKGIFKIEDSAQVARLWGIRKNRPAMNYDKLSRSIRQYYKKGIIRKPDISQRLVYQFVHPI
Put shortly: as §1

The next test has as its target T13, ETV3 (Homo sapiens, UniProt P41162-2 1-143).
T13 sequence: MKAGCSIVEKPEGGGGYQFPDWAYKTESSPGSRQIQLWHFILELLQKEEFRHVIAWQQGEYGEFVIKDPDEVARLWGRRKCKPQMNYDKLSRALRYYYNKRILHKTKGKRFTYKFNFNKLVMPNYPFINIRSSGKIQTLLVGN
Put shortly:
as §1

Sequence of ETV6 (P41212 whole entry): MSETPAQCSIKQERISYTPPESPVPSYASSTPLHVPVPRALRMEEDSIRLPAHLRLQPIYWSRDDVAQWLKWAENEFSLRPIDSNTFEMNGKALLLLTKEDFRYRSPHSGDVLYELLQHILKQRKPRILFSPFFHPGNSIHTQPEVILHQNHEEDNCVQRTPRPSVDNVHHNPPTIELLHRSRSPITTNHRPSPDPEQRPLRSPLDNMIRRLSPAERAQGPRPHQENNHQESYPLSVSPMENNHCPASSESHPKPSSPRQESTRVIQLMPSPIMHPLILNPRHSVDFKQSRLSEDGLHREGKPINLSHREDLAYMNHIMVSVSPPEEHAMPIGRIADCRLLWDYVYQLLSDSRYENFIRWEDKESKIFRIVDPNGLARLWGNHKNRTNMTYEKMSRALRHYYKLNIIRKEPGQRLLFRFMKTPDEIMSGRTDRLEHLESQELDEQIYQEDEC
Sequence of SPIB (Q01892 whole entry): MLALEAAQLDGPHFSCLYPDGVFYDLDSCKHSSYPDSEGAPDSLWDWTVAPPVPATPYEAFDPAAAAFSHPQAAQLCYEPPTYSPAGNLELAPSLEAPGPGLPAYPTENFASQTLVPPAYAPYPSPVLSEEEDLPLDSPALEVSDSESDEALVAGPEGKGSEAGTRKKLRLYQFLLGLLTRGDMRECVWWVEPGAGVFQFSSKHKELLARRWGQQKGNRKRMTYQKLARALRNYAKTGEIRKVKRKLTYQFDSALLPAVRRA
Sequence of ELF4 (Q99607 whole entry): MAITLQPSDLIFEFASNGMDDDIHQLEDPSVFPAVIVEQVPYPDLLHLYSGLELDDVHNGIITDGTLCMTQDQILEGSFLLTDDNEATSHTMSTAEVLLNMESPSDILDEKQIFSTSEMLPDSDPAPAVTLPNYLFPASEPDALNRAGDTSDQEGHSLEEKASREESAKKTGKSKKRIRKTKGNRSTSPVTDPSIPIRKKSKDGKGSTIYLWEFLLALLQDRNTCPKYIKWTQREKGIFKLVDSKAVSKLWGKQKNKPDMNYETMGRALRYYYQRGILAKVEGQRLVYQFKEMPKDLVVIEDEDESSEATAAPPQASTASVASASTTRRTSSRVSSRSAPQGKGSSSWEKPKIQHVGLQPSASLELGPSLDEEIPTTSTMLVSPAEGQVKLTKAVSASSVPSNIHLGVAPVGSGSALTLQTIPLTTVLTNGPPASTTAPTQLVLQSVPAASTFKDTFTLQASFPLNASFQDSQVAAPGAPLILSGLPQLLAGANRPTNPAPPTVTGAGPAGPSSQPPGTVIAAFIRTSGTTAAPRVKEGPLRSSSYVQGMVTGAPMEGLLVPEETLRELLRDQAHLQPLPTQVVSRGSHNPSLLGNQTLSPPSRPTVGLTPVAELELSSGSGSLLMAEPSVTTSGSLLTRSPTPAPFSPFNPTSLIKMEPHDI

For GTGCCC, the binding signal was 1.01 fold enrichment (6-mer frequency, TF over GST control) in the test with GABPA; 1.08 fold enrichment (6-mer frequency, TF over GST control) with ERG; 1.08 fold enrichment (6-mer frequency, TF over GST control) in the test with ETV5; 1.03 fold enrichment (6-mer frequency, TF over GST control) with ELF4; 1.07 fold enrichment (6-mer frequency, TF over GST control) with ELK4; 1 fold enrichment (6-mer frequency, TF over GST control) in the test with ETV3L. The binding signal is 1.01 fold enrichment (6-mer frequency, TF over GST control) with ETV7 and 1 fold enrichment (6-mer frequency, TF over GST control) with ETV6.
Turning to AGTCCT, the binding signal with ELK1 was 1.06 fold enrichment (6-mer frequency, TF over GST control); with ERG, 1.07 fold enrichment (6-mer frequency, TF over GST control); with EHF, 1.03 fold enrichment (6-mer frequency, TF over GST control); with SPIB, 1.13 fold enrichment (6-mer frequency, TF over GST control); with ELK3, 1.01 fold enrichment (6-mer frequency, TF over GST control); in the test with ETV5, 1.05 fold enrichment (6-mer frequency, TF over GST control). For the same sequence, the binding signal with SPIC was 1.13 fold enrichment (6-mer frequency, TF over GST control); with ELK4 it was 1 fold enrichment (6-mer frequency, TF over GST control); with ELF3, 1.03 fold enrichment (6-mer frequency, TF over GST control); with ETV1, 1 fold enrichment (6-mer frequency, TF over GST control); with ETV3L it was 1.02 fold enrichment (6-mer frequency, TF over GST control); with ETS2, 1.06 fold enrichment (6-mer frequency, TF over GST control). For the same sequence, the binding signal with SPDEF is 1.02 fold enrichment (6-mer frequency, TF over GST control); in the test with ETV7, 1.14 fold enrichment (6-mer frequency, TF over GST control); with ETV3, 1.01 fold enrichment (6-mer frequency, TF over GST control); with ETV6 it was 1.03 fold enrichment (6-mer frequency, TF over GST control).
